MPTP block: permeability transition pore inhibition | isolated mouse mitochondria, Ca2+ swelling absorbance, 30 min | inhibition, % at 10 µM | 360,000 tested, 1.4% active;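 active = inhibition of 50% or more, scaled per plate between neutral and stimulator controls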;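 note: 0% = DMSO wells given calcium and 100% = 1 mM EGTA wells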
Myeloid diff MLP: myeloid differentiation induction; ER-HoxA9 myeloid progenitors, lysozyme-GFP differentiation, flow cytometry; AID 624256; calls only at 10 µM; 360,000 tested, 1% active;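 active = normalized GFP-positive differentiation at or above the plate's own cutoff, the solvent-only control mean plus 3 SD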;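 note: cells exposed to compound for four days before flow analysis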
rCAG binder: binds r(CAG) RNA repeats. inhibition, % at 3 µM. r(CAG) RNA repeat, TO-PRO-1 dye displacement fluorescence. AID 651821. 370,000 tested, 1.3% active;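 active = inhibition above the plate cutoff, the mean of all test compounds on that plate plus 3 SD, cut at about 35% in these data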;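 note: 0% = DMSO alone and 100% = 100 µM mitoxantrone as full dye displacement; higher means more dye released from RNA so lower well fluorescence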
FAS TE block: inhibitors of human fatty acid synthase thioesterase domain; P49327; recombinant FAS-TE, OMFH fluorogenic substrate, fluorescence endpoint; inhibition, % at 15 µM; 360,000 tested, 0.67% active; AID 602261;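 active = compounds whose normalised, plate-corrected inhibition of enzyme fluorescence in the single-dose primary screen is 50% or more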;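 note: 0% = DMSO with enzyme and 100% = substrate without enzyme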
Target sequence (P49327 whole entry, looked up, the tested form may be a part): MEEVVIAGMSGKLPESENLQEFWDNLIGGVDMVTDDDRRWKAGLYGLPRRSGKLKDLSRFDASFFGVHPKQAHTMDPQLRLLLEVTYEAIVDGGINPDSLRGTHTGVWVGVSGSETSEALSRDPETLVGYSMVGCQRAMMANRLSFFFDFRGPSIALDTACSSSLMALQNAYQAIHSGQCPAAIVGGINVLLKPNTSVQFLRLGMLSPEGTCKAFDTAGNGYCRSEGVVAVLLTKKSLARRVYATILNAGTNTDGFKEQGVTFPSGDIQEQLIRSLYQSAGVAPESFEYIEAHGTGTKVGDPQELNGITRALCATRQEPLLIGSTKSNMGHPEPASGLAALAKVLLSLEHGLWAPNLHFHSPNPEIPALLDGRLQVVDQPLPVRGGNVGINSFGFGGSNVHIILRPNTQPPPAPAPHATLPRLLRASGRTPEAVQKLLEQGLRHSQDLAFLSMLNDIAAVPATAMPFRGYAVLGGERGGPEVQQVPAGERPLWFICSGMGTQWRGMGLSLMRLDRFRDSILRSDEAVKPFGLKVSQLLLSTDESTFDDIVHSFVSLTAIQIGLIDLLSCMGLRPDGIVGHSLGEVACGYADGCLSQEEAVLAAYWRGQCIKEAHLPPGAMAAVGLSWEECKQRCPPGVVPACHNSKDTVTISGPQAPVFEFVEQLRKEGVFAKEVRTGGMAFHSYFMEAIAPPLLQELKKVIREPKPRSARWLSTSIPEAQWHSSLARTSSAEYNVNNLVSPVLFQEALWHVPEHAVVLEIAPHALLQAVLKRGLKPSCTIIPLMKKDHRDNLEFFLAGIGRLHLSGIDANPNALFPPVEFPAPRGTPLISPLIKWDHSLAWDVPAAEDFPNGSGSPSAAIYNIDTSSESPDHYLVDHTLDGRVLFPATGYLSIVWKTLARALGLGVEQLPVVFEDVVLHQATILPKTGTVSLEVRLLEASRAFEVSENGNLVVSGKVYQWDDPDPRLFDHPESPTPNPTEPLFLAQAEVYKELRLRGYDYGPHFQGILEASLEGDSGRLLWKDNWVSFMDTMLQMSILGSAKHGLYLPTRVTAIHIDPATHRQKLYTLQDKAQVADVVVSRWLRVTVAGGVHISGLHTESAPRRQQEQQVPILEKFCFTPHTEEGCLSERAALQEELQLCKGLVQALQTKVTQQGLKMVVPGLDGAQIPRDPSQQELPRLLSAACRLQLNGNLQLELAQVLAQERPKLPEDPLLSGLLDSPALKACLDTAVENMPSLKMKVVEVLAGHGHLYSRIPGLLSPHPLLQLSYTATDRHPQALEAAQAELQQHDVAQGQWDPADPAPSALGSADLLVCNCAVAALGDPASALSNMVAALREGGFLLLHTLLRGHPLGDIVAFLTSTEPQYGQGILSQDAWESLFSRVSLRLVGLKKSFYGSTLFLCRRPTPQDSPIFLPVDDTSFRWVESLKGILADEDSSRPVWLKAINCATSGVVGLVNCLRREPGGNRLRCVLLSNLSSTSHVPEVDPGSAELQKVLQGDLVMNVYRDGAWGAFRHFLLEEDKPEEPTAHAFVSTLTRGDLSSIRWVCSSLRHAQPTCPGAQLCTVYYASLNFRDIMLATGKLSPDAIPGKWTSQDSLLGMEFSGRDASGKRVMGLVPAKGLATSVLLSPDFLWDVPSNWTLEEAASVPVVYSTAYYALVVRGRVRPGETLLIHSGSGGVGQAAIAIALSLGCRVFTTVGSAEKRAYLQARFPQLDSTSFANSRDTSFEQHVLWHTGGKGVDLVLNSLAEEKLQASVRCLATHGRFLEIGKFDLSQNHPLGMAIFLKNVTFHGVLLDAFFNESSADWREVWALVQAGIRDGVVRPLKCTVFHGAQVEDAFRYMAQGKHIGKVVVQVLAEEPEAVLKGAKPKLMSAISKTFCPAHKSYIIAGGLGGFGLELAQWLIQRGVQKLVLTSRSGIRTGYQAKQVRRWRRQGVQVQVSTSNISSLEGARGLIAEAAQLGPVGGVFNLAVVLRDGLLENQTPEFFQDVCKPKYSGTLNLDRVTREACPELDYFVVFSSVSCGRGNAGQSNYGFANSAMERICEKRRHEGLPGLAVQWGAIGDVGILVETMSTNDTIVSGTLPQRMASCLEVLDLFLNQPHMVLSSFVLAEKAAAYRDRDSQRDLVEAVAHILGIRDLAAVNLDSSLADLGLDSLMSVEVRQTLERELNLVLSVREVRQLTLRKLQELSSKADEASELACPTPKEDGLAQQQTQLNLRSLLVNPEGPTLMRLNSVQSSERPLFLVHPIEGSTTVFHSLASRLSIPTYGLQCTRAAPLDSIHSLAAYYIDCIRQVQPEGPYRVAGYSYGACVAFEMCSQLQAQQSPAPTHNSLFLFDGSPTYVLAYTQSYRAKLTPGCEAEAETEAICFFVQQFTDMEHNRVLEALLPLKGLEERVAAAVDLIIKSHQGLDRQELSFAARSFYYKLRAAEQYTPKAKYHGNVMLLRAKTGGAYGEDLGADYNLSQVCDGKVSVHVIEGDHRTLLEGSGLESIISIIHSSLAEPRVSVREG
GRIN3A LBD mod: modulates the human NR3A ligand-binding domain | NR3A LBD differential scanning fluorimetry, Tm shift; 0% = protein alone, 100% = glycine-bound protein | Tm shift relative to glycine control, % at 25 µM | 340,000 tested, 2.5% active;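 active = melting temperature shift of at least 10% of the positive control shift, at one fixed dose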
* marks the source's active call; other numbers are inactive results; i = inactive; u = inconclusive; x = no result shown; + = active, no number. Only some compounds are listed: those with a hit (about 5.7% of all), similar ones and a draw of the others.

SMILES | MPTP block | Myeloid diff MLP | rCAG binder | FAS TE block | GRIN3A LBD mod
Cc1ccc(C(=O)OCC(=O)c2c(N)n(C)c(=O)n(C)c2=O)cc1S(=O)(=O)N1CCCCC1 | 1.2 | i | 0.4 | -2.0 | 10.2*
COc1ccc(Nc2nc(-c3cc4cccc(OC)c4oc3=O)cs2)cc1 | 3.7 | i | 24.4 | 11.3 | 16.1*
CN(C)[C@H]1CCN(c2ccc3c(c2)O[C@@H]2CCN(C2)S3(=O)=O)C1 | x | x | 4.3 | x | x
COc1ccccc1C(=O)Nc1ccc(S(=O)(=O)Nc2nccs2)cc1 | -0.9 | i | 21.8 | -0.4 | -0.6
Cc1nn(Cc2cccc(C(=O)Nc3ccn(Cc4ccccc4)n3)c2)c(C)c1[N+](=O)[O-] | 0.7 | + | x | 29.0 | -2.5
O=[N+]([O-])c1cc([N+](=O)[O-])c2n[nH]c(-c3ccccc3)c2c1 | 1.3 | i | -1.3 | -3.4 | -1.7
COc1ccc(NC(=O)CCCNC(=O)c2ccc(Cl)cc2)cc1S(=O)(=O)N1CCCCC1 | -0.4 | i | 1.5 | -1.5 | 12.0*
Cc1cc(Cl)ccc1OC(C)C(=O)Nc1ccc(S(=O)(=O)N2CCOCC2)cc1 (stereo not given) | 0.9 | i | 2.0 | 22.1 | 3.6
COC(=O)C1=C2SCC(=O)N2C(N)=C(C#N)C1 | 1.9 | i | 2.4 | -0.3 | -0.6
COc1ccc2oc(=O)c(-c3csc(Nc4cccc(O)c4)n3)cc2c1 | 6.2 | i | 22.7 | 17.4 | 27.2*
COc1cc(/C=C2/CC/C(=C/c3ccc(O)c(OC)c3)C2=O)ccc1O | 15.3 | + | 26.2 | -4.6 | 13.8*
Clc1ccc(-c2cc3ccccc3[nH]2)cc1 | 36.6 | i | 6.1 | 25.6 | 16.9*
O=C(Nc1cccnc1Cl)C1=NN(c2ccccc2)C(=O)CC1 | -2.6 | i | 0.9 | -4.1 | 1.7
NC(CO)c1csc(NC(=O)Nc2cccc(Cl)c2)n1 (stereo not given) | 1.6 | i | 19.2 | -9.6 | x
CN(C)c1ccc(C(=O)NC2CCCCN(Cc3cccc(Cl)c3)C2=O)cc1 (stereo not given) | x | x | 0.4 | x | x
N#CCC(=O)Nc1ccc(C(=O)NCC(c2ccco2)N2CCCCC2)cc1 (stereo not given) | -1.6 | + | 12.7 | -6.7 | -2.8
O=C1c2ccccc2/C(=C\c2ccc(Br)nc2)N1c1ccccc1 | x | x | 6.0 | x | x
C/C(=N\NC(=S)Nc1cc(S(=O)(=O)N2CCOCC2)ccc1Cl)c1ccc(N2CCOCC2)cc1 | 1.9 | + | 10.7 | 41.8 | -7.3
CC(C)=CCc1c(O)c(CC=C(C)C)c2c(c1O)C(=O)CC(c1ccc(O)cc1)O2 (stereo not given) | 0.4 | i | 23.4 | 21.0 | 15.1*
CCCOc1ccc(/C=C/C(=O)NCc2ccccc2)cc1 | -0.9 | i | -4.6 | -1.1 | 12.5*
Cc1cccc(C(=O)NCC(=O)NNC(=O)c2ccccc2O)c1 | -1.4 | i | 4.9 | -3.7 | 14.1*
C#CCOCCOCCOCCNc1nc(N2CCN(C(=O)CCCCCCCCCCNC(=O)[C@H]([C@@H](C)CC)n3cc(CCCCCN)nn3)CC2)nc(N2CCN(C(=O)CCCCCCCCCCNC(=O)[C@@H]([C@H](C)O)n3cc(C)nn3)CC2)n1 | -12.3 | u | x | -101.2 | 17.4*
Cc1ccc(C(=O)Nc2nnc(S(=O)(=O)N3CCOCC3)s2)cc1 | 0.3 | i | 3.4 | -4.8 | -20.1
Cc1cc(C)n(-c2ccc(C(=O)Nc3nc4ccccc4s3)cc2)n1 | -2.1 | i | 0.5 | -4.2 | 14.6*
CCOC(=O)/C=C/[C@H]1CCc2cccc(Cl)c2O1 | -0.2 | i | -6.0 | 12.6 | 14.8*
SMILES | MPTP block | Myeloid diff MLP | rCAG binder | FAS TE block | GRIN3A LBD mod
O=C(N/N=C\c1cccc(Cl)c1)c1ccc(Cn2cc(Br)c([N+](=O)[O-])n2)o1 | -4.9 | i | 11.6 | 37.9 | 12.4*
Cc1ccc(/C=C/C(=O)c2cc(Br)ccc2OC(=O)c2ccco2)cc1 | 3.6 | i | 3.7 | 4.7 | 2.4
Cc1onc(-c2ccccc2)c1CNC(=O)Nc1ccc(F)cc1F | 7.5 | i | 0.0 | 2.3 | 2.0
O/N=C\c1ccc2noc(-c3ccc(Cl)cc3)c2c1 | 1.4 | i | 4.6 | -7.1 | 32.0*
CCOC(=O)c1ccc(-n2c(N)c(C(=O)NCC3CCCO3)sc2=S)cc1 (stereo not given) | 3.4 | i | 1.4 | -26.3 | 3.8
CCN(c1ccc2c(c1)OCO2)S(=O)(=O)c1cc2c(cc1Br)CCN2C(=O)C1CC1 | -2.0 | i | 6.7 | 26.3 | 2.4
COc1ccc(Nc2nc3cc(C)ccc3cc2C#N)cc1 | 0.7 | + | 9.6 | 10.9 | 0.0
CCC(=O)OCCCN1CCC2(CCC(c3ccccc3)CC2)C1=O (stereo not given) | x | x | -1.4 | x | x
COc1cc(/C=N/Nc2ccc(C(F)(F)F)cn2)ccc1O | 1.2 | i | -0.6 | 11.3 | 30.4*
Cc1ccc(NC(=O)c2ccc(-n3cccn3)c([N+](=O)[O-])c2)cc1C | 8.7 | i | 10.8 | 11.2 | 13.3*
COCCn1c(SCC(=O)Nc2sccc2C(N)=O)nc2cc(Cl)ccc2c1=O | 0.6 | i | 2.7 | 8.3 | 37.5*
O=C(c1cccc(C(F)(F)F)c1)C1CCCN(C(=O)C2CCOCC2)C1 (stereo not given) | -1.0 | i | -10.1 | -1.6 | -2.2
CC(=O)Nc1nonc1NC(=O)COc1ccccc1 | -0.9 | i | 0.3 | -1.4 | -2.3
O=C(CN1C(=O)NC(Cc2ccccc2)C1=O)Nc1ccc(F)c(Cl)c1 (stereo not given) | 1.6 | i | 3.8 | 6.3 | 29.3*
CCCC(=O)Nc1ccc2nc(C)n(Cc3ccccc3Cl)c(=O)c2c1 | -1.8 | i | 6.8 | 5.2 | 8.6
COc1ccc(C=C2SC(=O)NC2=O)cc1OC | -1.1 | i | 5.0 | -3.1 | 16.3*
COC(=O)C1CCN(C2CN(Cc3cn(Cc4ccc(C(F)(F)F)cc4)nn3)S(=O)(=O)C2)CC1 (stereo not given) | x | x | -2.9 | x | x
CN(/N=C/c1ccc(O)cc1O)c1nc(-c2ccccc2)cc(-c2ccccc2)n1 | 8.0 | i | 13.5 | 29.3 | 22.2*
O=C(Nc1cccc(-c2csc(Nc3cccc(C(F)(F)F)c3)n2)c1)c1cc([N+](=O)[O-])cc(C(F)(F)F)c1 | 7.1 | i | 1.6 | 33.8 | 2.3
CC(C)c1c(C(=O)N/N=C/c2cccc3ccccc23)nnn1-c1nonc1N | 0.6 | i | 6.3 | 25.7 | 31.8*
c1ccc2sc(Nc3nc4cc5c(cc4s3)OCO5)nc2c1 | 3.9 | i | 26.9 | 5.2 | 8.2
O=C(NNC(=O)c1cc2cc(OC(F)(F)F)ccc2[nH]1)c1cccc(C(F)(F)F)c1 | 10.3 | i | 12.8 | 4.8 | 22.6*
O=S(=O)(NCC1CC1)c1cccc(S(=O)(=O)N2CCCC2)c1 | -0.2 | + | -0.8 | -7.6 | 1.3
c1ccc(-c2csc3nnc(SCc4ccc5c(c4)OCO5)n23)cc1 | -1.9 | + | 1.5 | 4.8 | -0.3
Cc1ccc(OCCNC(=O)/C=C/c2ccccc2)cc1 | 2.5 | i | -2.2 | 6.1 | -2.2
CC(C)(C)OC(=O)NCCCC[C@H](NC(=O)c1nc[nH]c1C(=O)NCc1ccccc1)C(=O)OC(C)(C)C | 0.2 | i | 0.6 | 54.8* | -16.4
C[C@H](CO)N1C[C@H](C)[C@H](CN(C)C(=O)Nc2cccc3ccccc23)Oc2ncc(Br)cc2C1=O | x | x | 0.9 | x | x
COc1ccc(S(=O)(=O)N(CCN2CCOCC2)Cc2cc(OC)ccc2OC)cc1 | 0.0 | i | -9.1 | -3.0 | 16.0*
CCCOC(=O)c1ccc(NC(=O)COC(=O)C2CCN(c3ccc(C(F)(F)F)cn3)CC2)cc1 | 0.6 | i | 3.2 | 34.3 | 21.2*
Cc1nnc(NC(=O)c2ccc(-c3ccc([N+](=O)[O-])cc3)o2)s1 | -2.3 | i | 4.8 | 8.8 | -22.5
